The record followed here is PubChem BioAssay (NCI).

Some test systems named below: HCT-15 colon; HT29 colon; SNB-75 CNS; SNB-19 CNS; U251 CNS; PC-3 prostate; SK-MEL-5 melanoma; UACC-62 melanoma; LOX IMVI melanoma; SK-MEL-28 melanoma.
Assay in all cases: NCI-60 one-dose screen, 48 h (100 = growth as untreated, 0 = no growth, -100 = all killed)
What all share (conditions): 10 µM unless noted

Structures are written as SMILES. Compounds without any hit were thinned out: in the full panel of roughly 83,000, 20% have a hit.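 A percent growth of 40 corresponds to 60% growth inhibition; 0 means no net growth; -100 means all cells died. Active threshold: below 10.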 Unmarked numbers belong to inactive results. The source made the active and inactive calls.

Consider `O=C(COc1ccc(/C=C2\Oc3ccccc3C2=O)cc1)c1ccc(Cl)cc1`, for which the growth was 106% in the test on HCT-15 colon; 107% in the test on HT29 colon; 103% in the test on SNB-75 CNS; 94.3% with SNB-19 CNS; 104% in the test with U251 CNS; 98.2% with PC-3 prostate. The growth is 109% in the test on SK-MEL-5 melanoma, 88.2% with UACC-62 melanoma, 95.8% in the test with LOX IMVI melanoma and 120% in the test with SK-MEL-28 melanoma.

On to `CNC(=O)c1cc(Oc2ccc3nc(Nc4ccc(Cl)c(C(F)(F)F)c4)ccc3c2)ccn1`, for which the growth with HCT-15 colon was 41.2%; in the test on HT29 colon, 39.6%; in the test with SNB-75 CNS, 82.7%; in the test on SNB-19 CNS it was 77%; in the test with U251 CNS it was 56.8%; with PC-3 prostate, 21.7%. The growth in the test on SK-MEL-5 melanoma is 60.5%; in the test on UACC-62 melanoma, 47.3%; in the test on LOX IMVI melanoma, 60.8%; in the test on SK-MEL-28 melanoma it was 68.6%.

Consider `COc1cc(/C=C/C(=O)c2c(C)nc3ccccc3c2/C=C/c2ccc(C)cc2)cc(OC)c1OC`, for which the growth in the test with HCT-15 colon is -19.4% (active); with HT29 colon, 14%; in the test with SNB-75 CNS it was 22.7%; in the test on SNB-19 CNS it was 40.1%; in the test with U251 CNS, 20.9%; with PC-3 prostate, 25.8%. Besides, the growth in the test with SK-MEL-5 melanoma is 26%; in the test on UACC-62 melanoma, 25.6%; with LOX IMVI melanoma it was -22.8% (active); in the test on SK-MEL-28 melanoma it was 20.3%.

Regarding `COc1cc(N=Nc2ccc(N)cc2)c(OC)cc1N=Nc1ccccc1.[Cl][Zn][Cl]`, the growth was 91.2% with HCT-15 colon; 113% in the test on HT29 colon; 80.9% in the test with SNB-75 CNS; 105% with SNB-19 CNS; 104% with U251 CNS; 90.7% with PC-3 prostate. Also, the growth was 102% in the test on SK-MEL-5 melanoma, 92.2% in the test with UACC-62 melanoma, 88% in the test with LOX IMVI melanoma and 109% in the test on SK-MEL-28 melanoma.

Regarding `COc1ccc2[nH]c(O)c(/C=c3/cc4c(c(-c5ccc(F)c(OC)c5)n3)=Nc3ccccc3-4)c2c1`, the growth with HCT-15 colon was -24% (active); with HT29 colon it was -78.5% (active); with SNB-75 CNS, 92.1%; with SNB-19 CNS it was 47.6%; with U251 CNS, -70.1% (active); in the test on PC-3 prostate, 68.7%. Further, the growth with SK-MEL-5 melanoma was 57.2%; with UACC-62 melanoma it was 79.8%; in the test on LOX IMVI melanoma, -17.2% (active); in the test with SK-MEL-28 melanoma it was -51.2% (active).

For the molecule `Cc1cccc(Cc2cnc(NC(=O)/C=C/c3ccco3)s2)c1`, the growth with HCT-15 colon is 12.8%; with HT29 colon, 6.71% (active); in the test on SNB-75 CNS, 16.8%; with SNB-19 CNS it was 52.2%; with U251 CNS it was 20.6%; in the test on PC-3 prostate, 27.2%. The growth is 11.2% with SK-MEL-5 melanoma, 28.1% in the test on UACC-62 melanoma, 18.8% in the test with LOX IMVI melanoma and 62.2% in the test on SK-MEL-28 melanoma.

In the case of `COc1cc(C2CC(=O)Nc3c2c(C)nn3-c2nc3ccccc3[nH]2)c(OC)c(OC)c1OC` (stereo not given), the growth is 33% with HCT-15 colon; 80.7% in the test with HT29 colon; 1.94% (active) in the test on SNB-75 CNS; 62.9% in the test on SNB-19 CNS; 42% in the test with U251 CNS; 51.9% in the test with PC-3 prostate. Also, the growth with SK-MEL-5 melanoma was 46.7%; with UACC-62 melanoma, 40.7%; in the test with LOX IMVI melanoma it was 67.7%; in the test on SK-MEL-28 melanoma, 72.3%.

Turning to `COc1cc(C(=O)c2cc(C)c3[nH]c4ccc(Cl)cc4c3c2C)cc(OC)c1OC`, the growth is 7.42% (active) in the test on HCT-15 colon; 18.6% in the test on HT29 colon; 22.9% in the test with SNB-75 CNS; 35.6% with SNB-19 CNS; 20% with U251 CNS; 27.3% in the test with PC-3 prostate. Further, the growth in the test on SK-MEL-5 melanoma is -55.8% (active); with UACC-62 melanoma, 42.6%; in the test on LOX IMVI melanoma, 8.56% (active); in the test on SK-MEL-28 melanoma it was 53.6%.

For the molecule `Cc1ccc(Cl)cc1NC(=O)c1cc2ccccc2cc1O`, the growth in the test on HCT-15 colon is 8.41% (active); in the test with HT29 colon, 7.43% (active); in the test with SNB-75 CNS it was -14.3% (active); with SNB-19 CNS, 22.8%; in the test with U251 CNS it was 2.92% (active); with PC-3 prostate, -12.6% (active). The growth in the test on SK-MEL-5 melanoma is -74.4% (active); with UACC-62 melanoma, -11.5% (active); in the test with LOX IMVI melanoma, 3.41% (active); in the test on SK-MEL-28 melanoma it was 9.98% (active).

For `Cc1cc(C)c2c(-c3nnc(N)s3)cc(=O)oc2c1`, the growth was 98.4% with HCT-15 colon; 112% in the test with HT29 colon; 98.8% in the test with SNB-75 CNS; 99.4% in the test with SNB-19 CNS; 103% in the test with U251 CNS; 98.9% with PC-3 prostate. Further, the growth in the test with SK-MEL-5 melanoma was 98.5%; in the test with UACC-62 melanoma, 89.8%; with LOX IMVI melanoma it was 96.7%; in the test with SK-MEL-28 melanoma, 104%.

With `COc1ccc(C(=O)COc2ccc(/C=C3\Oc4ccccc4C3=O)cc2)cc1`, the growth in the test with HCT-15 colon is 96.8%; with HT29 colon, 102%; in the test on SNB-75 CNS, 89.7%; in the test with SNB-19 CNS, 90.9%; in the test with U251 CNS it was 97.4%; with PC-3 prostate, 97.3%. The growth in the test with SK-MEL-5 melanoma was 85.8%; in the test on UACC-62 melanoma, 72.5%; with LOX IMVI melanoma, 92.6%; in the test with SK-MEL-28 melanoma, 123%.

For `COc1ccc(-c2nc3c(c(=O)n2C(C)=O)C(c2ccc(Cl)cc2)c2sc4c(Cl)cccc4c2O3)cc1` (stereo not given), the growth in the test on HCT-15 colon is -29.1% (active); in the test on HT29 colon, -49.4% (active); in the test on SNB-75 CNS it was -12.7% (active); with SNB-19 CNS, 12.7%; in the test with U251 CNS it was -34.3% (active); in the test with PC-3 prostate, 1.24% (active). Also, the growth with SK-MEL-5 melanoma is -23.3% (active); in the test with UACC-62 melanoma, 5.57% (active); with LOX IMVI melanoma, -49.6% (active); in the test with SK-MEL-28 melanoma, 23.4%.

With `COc1ccc(OC)c2c1[nH]c(=O)c1c3ncccc3cn21`, the growth in the test on HCT-15 colon is 22.8%; with HT29 colon it was -9.43% (active); in the test on SNB-75 CNS it was 59.7%; with SNB-19 CNS it was 30.3%; in the test on U251 CNS, 22.5%; in the test on PC-3 prostate it was 33.6%. Besides, the growth in the test on SK-MEL-5 melanoma was 33.3%; in the test with UACC-62 melanoma it was 23.4%; in the test on LOX IMVI melanoma it was 8.59% (active); in the test on SK-MEL-28 melanoma, 64.3%.
